Assay outcomes deposited in PubChem BioAssay by several laboratories.
MMP-13 inhibitor – inhibitors of human MMP13; AID 570; MMP-13 fTHP FRET cleavage, Mca fluorescence; 65,000 compounds, 0.07% hits; inhibition, % at 4 µM; P45452;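 active = inhibition above the mean of compound-free control plate wells plus 3 SD, cut at about 14% in these data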
CatL block – inhibitors of human cathepsin L; P07711; purified cathepsin L, fluorogenic substrate, fluorescence; inhibition, %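 (tested at 10 µM)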; 58,000 compounds, 0.17% hits; in the data active = inhibition above about 45%
Target sequence (P07711 114-288 limits assumed): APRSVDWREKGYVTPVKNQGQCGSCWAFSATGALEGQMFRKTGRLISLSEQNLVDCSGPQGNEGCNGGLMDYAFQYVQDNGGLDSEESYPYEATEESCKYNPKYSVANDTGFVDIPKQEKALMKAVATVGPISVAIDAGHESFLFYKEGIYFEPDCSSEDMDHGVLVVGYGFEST
Target sequence (P07711 292-333 limits assumed): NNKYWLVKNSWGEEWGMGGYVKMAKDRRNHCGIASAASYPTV
CatS block – human cathepsin S inhibition; recombinant cathepsin S, AMC dipeptide fluorescence, pooled mixtures; inhibition, %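 (tested at 5 µM per compound within 10-compound mixtures)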; 62,000 compounds, 0.06% hits; AID 501; in the data active = inhibition above about 32%, passing the limit was not always enough; inconclusive = no clear call, values can overlap the other calls
Target sequence (P25774 115-331 limits assumed): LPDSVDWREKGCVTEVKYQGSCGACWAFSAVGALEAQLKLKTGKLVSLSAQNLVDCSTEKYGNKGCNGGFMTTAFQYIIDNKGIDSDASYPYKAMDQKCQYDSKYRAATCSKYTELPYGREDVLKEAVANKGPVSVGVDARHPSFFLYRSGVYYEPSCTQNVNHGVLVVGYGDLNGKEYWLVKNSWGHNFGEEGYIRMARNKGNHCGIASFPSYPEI
CatB mixtures – inhibitors of human cathepsin B in compound mixtures; P07858; Purified cathepsin B, AMC dipeptide fluorescence; inhibition, %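 (ten-compound pools at 5 µM per compound and 50 µM total)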; 62,000 compounds, 0.06% hits; AID 488; in the data active = inhibition above about 22%, passing the limit was not always enough; inconclusive = no clear call, values can overlap the other calls
CatB block – inhibitors of human cathepsin B; inhibition, %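 (tested at 10 µM)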; 63,000 compounds, 0.1% hits; P07858; purified cathepsin B, fluorogenic substrate, fluorescence; in the data active = inhibition above about 21%
TNAP act mid DEA – activates human TNAP at intermediate phosphate acceptor concentration | 64,000 tested, under 10 active | purified TNAP, CDP-star luminescence, 100 mM DEA, 30 min; hits give high values; scale: 0 levamisole-inhibited, 1 vehicle-only enzyme | AID 813 | P05186 | activation factor at 20 µM;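 active = activation factor of at least 2 at 20 µM, relative to controls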
Large screens that a line does not name were inactive. Rows were chosen to be rich in hits. Some 0.37% of all compounds tested hit in one or more screens of this group.

C=CC(=C)CC(NC)c1ccccc1 (stereo unspecified)	CatL block 53.4
Cc1ccc(C2NC(=O)c3c(sc4c3CCN(C)C4)N2)s1 (stereo unspecified)	CatL block 55.0
O=C(CNC(=O)c1ccco1)OCc1ccc(C(=O)Oc2ccccc2)cc1	none (no result: CatL block)
CC(=O)CCc1c(C)c2cccc(C)c2[nH]c1=O	CatL block 104.5
CCCCc1[nH]nc2c1C1(C(=O)N(CC)c3ccccc31)C(C#N)=C(N)O2 (stereo unspecified)	CatB block 25.1
Clc1ccc(OCc2nnc(-c3ccccc3Br)o2)cc1	none
CCN1C(=O)/C(=C2/C=CC=CN2C)SC1=S	MMP-13 inhibitor 20.5
COCCn1c(=S)[nH]c2ccc(N(C)C)cc2c1=O	none
COC(=O)c1sc(=S)n(-c2cc(F)ccc2F)c1N	none
O=C(Nc1ccc(N2CCN(Cc3ccccc3)CC2)cc1)c1ncn[nH]1	none
COCCN1Cc2cccc(C(=O)Nc3ccc4c(c3)OCCO4)c2C1=O	MMP-13 inhibitor 16.6
C=CCn1c(O)c(CN2CCOCC2)c(C)c(C#N)c1=O	CatL block 103.4
C/C(NCCN1CCOCC1)=C(\C#N)C(N)=O	none (no result: MMP-13 inhibitor)
O=C(Cn1nnc(-c2ccncc2)n1)Nc1ccc2c(c1)CCC2	MMP-13 inhibitor 14.8
O=C(COc1ccc(Cl)cc1Cl)NC(=O)N1CCCCC1	MMP-13 inhibitor 14.3
Cc1c(NC(=O)CSc2ccccc2C(=O)Nc2cccnc2)c(=O)n(-c2ccccc2)n1C	none
CCc1nn2c(=O)cc(CSc3nc4sc5c(c4c(=O)n3C)CCCC5)nc2s1	none
CCOC(=O)/C(C#N)=C1/C=Nc2ccccc2N1	MMP-13 inhibitor 14.5
O=C(Cn1nnc(-c2ccccc2F)n1)Nc1ccc2c(c1)OCO2	MMP-13 inhibitor 15.9
CCOc1ccc(NS(=O)(=O)c2ccc(NS(C)(=O)=O)cc2)cc1	CatL block 76.2
Cn1c(C(=O)NCCN2CCCCCC2)cc2c(=O)n(C)c3ccccc3c21	CatS block 69.5
COc1cc(C2c3c(oc4c(C)cc(C)cc4c3=O)C(=O)N2Cc2cccnc2)ccc1O (stereo unspecified)	MMP-13 inhibitor 31.9
COc1ccccc1N(CC(O)CN1C(=O)NC(C)(C)C1=O)S(=O)(=O)c1ccc(C)cc1 (stereo unspecified)	none
Cc1[nH]c2ccccc2c1C(=O)CN1CCCCC1CCO (stereo unspecified)	none
CS(=O)(=O)N1CCc2cc(C(=O)OCC(=O)c3ccccc3)ccc21	MMP-13 inhibitor 14.6
Cc1csc2ncc(C(=O)NCc3ccc4c(c3)OCO4)c(=O)n12	MMP-13 inhibitor 15.9
COC(=O)Cc1cc(=O)n(-c2nc3ccccc3[nH]2)[nH]1	MMP-13 inhibitor 57.4
Cc1occc1C(=O)n1nnc2ccccc21	none
O=c1cc(C23CC4CC(CC(C4)C2)C3)[nH][nH]1	none
Nc1nonc1C(=O)OCC(=O)N1CCOCC1	CatB block 30.6
COc1nc(N2CCCCCC2)nc(N2CCCCCC2)n1	none
Cc1occc1-c1nnc(SCC(=O)N2CCN(c3ccccc3F)CC2)n1C	none
O=C(Nc1ccccn1)C(NS(=O)(=O)c1cccc2nsnc12)c1ccccc1 (stereo unspecified)	none
COc1ccc(C(=O)n2ccc(C)n2)cc1Br	none (no result: CatL block)
Cc1cc(SCC#N)n2nc(C)c(-c3ccccc3)c2n1	CatL block 47.6
O=C(CC1Oc2ccccc2NC1=O)NC1CC1 (stereo unspecified)	none (no result: CatL block)
CCOC(=O)/C(C#N)=C1/C=CN(c2ccccc2)C=N1	none
Cn1c(C(=O)NCCCN2CCOCC2)cc2c(=O)n(C)c3ccccc3c21	CatS block 47.3
COc1nc(N(C#N)CC(N)=O)nc(N2CCCC2)n1	CatB mixtures 23.3, CatB block 36.7
Cc1csc2ncc(C(=O)NCc3ccccc3Cl)c(=O)n12	none (no result: CatL block)
Cc1cc(NC(=O)c2sccc2C)n(-c2cccc(Cl)c2)n1	none (no result: CatL block)
N#Cc1c(N)sc(=S)c2c1CCN(Cc1ccccc1)C2	CatL block 46.9, CatS block 75.1, CatB block 80.5
COC(=O)c1ccc2c(c1)NC(=O)C(N1CCCC1)S2 (stereo unspecified)	CatL block 63.0
COc1ccc(-n2c(=O)c3c4c(sc3n3c(C)nnc23)CC(C)CC4)cc1 (stereo unspecified)	none (no result: CatS block, CatB mixtures)
O=C1CC(c2ccco2)Cc2nc(N3CCc4ccccc4C3)ncc21 (stereo unspecified)	CatB block 21.2
Cc1cc(N2CCCCC2)n2nc(C)c(-c3ccccc3)c2n1	none
Cc1ccc2c(C(=O)CN3CCCCC3CCO)c(C)[nH]c2c1 (stereo unspecified)	CatB mixtures 29.5
O=C(CNC(=O)c1ccco1)OC(C(=O)c1ccccc1)c1ccccc1 (stereo unspecified)	CatL block 78.1, CatB mixtures inconclusive
C=CCNc1nc2c3ccccc3n(C(C)=O)c2s1	none
COc1ccc(-n2c(=O)c3c4c(sc3n3cnnc23)CC(C)CC4)cc1 (stereo unspecified)	CatL block 48.2
CC(=O)C1=C(C)NC(C)=C(C(C)=O)C1c1ccc(-c2ccccc2Cl)o1	none
Cc1cccc(NC(=O)CCn2nc(C)cc2C)c1	CatL block 58.8
Cc1ccc(NC(=O)CCn2nc(C)cc2C)c(C)c1	none
CCSc1ccccc1C(=O)n1nnc2ccccc21	CatB mixtures 29.7, CatB block 32.2
Cc1ccc(C(C)C)c(OCc2nc(-c3nonc3N)no2)c1	CatB block 21.8 (no result: CatL block)
CCc1nc(SCc2cccnc2)[nH]c(=O)c1C	none
COc1ccc(NC(=O)Cc2nc3ccccc3[nH]2)cc1	none
Cc1ccccc1Cn1c(=O)c2c(nc3n2CCN3Cc2ccco2)n(C)c1=O	none
O=C1C(=C2CCCCC2)SC(=S)N1Cc1ccco1	none
CCOC(=O)CC1=CC(C)(CC(=O)OCC)C(C#N)(C#N)C(N)=C1C#N (stereo unspecified)	none
CSC1=NCCN1C(=O)Cc1cccs1	none (no result: CatL block)
O=C(Cn1nc(C(F)(F)F)c2c1CCCC2)NCc1ccco1	none
O=C(CCCCn1c(=O)[nH]c2ccsc2c1=O)NCc1cccnc1	CatB mixtures 25.2
O=S(=O)(c1ccccc1F)N(Cc1ccco1)Cc1nnc(-c2ccccc2Br)o1	CatL block 46.7
O=C(Cn1nnc(-c2ccccc2F)n1)Nc1ccc(C(=O)N2CCOCC2)cc1	none
CS(=O)(=O)N1CCCC(C(=O)NCCCN2CCOCC2)C1 (stereo unspecified)	none
O=S(=O)(Nc1nnc(-c2ccccc2)s1)c1ccc(Cl)cc1	CatL block 104.7
CC(=O)OC1(C(F)(F)F)Oc2ccccc2NC1=O (stereo unspecified)	CatL block 85.2, CatB mixtures 60.7, CatB block 74.7
Cc1ccc(C2NC(=O)c3c(sc4c3CCN(C)C4)N2)o1 (stereo unspecified)	none
CCOC(=O)c1sc(=S)n(-c2cc(F)ccc2F)c1N	CatL block 104.3
